# KB-3-1 cytotox – qHTS assay for MDR1-selective chemotherapeutics: Primary screen using the parental adenocarcinoma cell KB-3-1 | KB-3-1 viability, CellTiter-Glo ATP luminescence, 72 h | 1.4% of 400,000 active | AID 1347075, 2019 | Potency, µM (doses to about 46.1 µM), hits mostly cytotoxic; further: on the % scale 0 is the no-effect control and ±100 the full control effect; nearly all actives have a fitted effect of over 60% in size
#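 KB-3-1 cells, DMEM (no phenol red) + 10% FBS; compound by pin transfer, 72 h, 37 °C. Readout: CellTiter-Glo luminescence after 10 min. Data normalized, curve-fitted.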
# KB-V1 MDR tox – qHTS assay for MDR1-selective chemotherapeutics: Primary screen using the drug-selected MDR subline cells KB-V1; 3.4% of 400,000 active; Potency, µM (doses to about 46.1 µM), hits mostly cytotoxic; KB-V1 MDR cells viability, CellTiter-Glo, 72 h; further: on the % scale 0 is the no-effect control and ±100 the full control effect; nearly all actives have a fitted effect of over 60% in size
#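 Readout: CellTiter-Glo luminescence, 10 min after addition. Cells: KB-V1 MDR subline, 72 h at 37 degrees C with compound. Analysis: corrected, normalized data fitted to concentration-effect curves.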
# RGS4 inhibitor – Inhibitors of Regulator of G Protein Signaling (RGS) 4: qHTS; AID 504845, 2011; Potency, µM (highest dose often 114 µM), for inactives: at the top dose activity change, negative = inhibition, usual class: inhibitors; Transcreener GDP fluorescence polarization, RGS4-accelerated GTP hydrolysis; Regulator of G-protein signaling 4 (Homo sapiens), P49798; 0.039% of 390,000 active; further: on the % scale 0 is the no-effect control and ±100 the full control effect; nearly all actives have a fitted effect of over 75% in size
# Target sequence (P49798 whole entry, looked up): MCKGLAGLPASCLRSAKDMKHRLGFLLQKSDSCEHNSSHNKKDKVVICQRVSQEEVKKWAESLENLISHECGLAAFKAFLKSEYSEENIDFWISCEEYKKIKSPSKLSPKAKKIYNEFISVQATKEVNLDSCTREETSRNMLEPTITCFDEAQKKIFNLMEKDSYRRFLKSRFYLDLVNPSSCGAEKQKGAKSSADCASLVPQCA
#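 MLSMR compounds (23 nl, pin-transferred) preincubated 10 min at room temperature with a 500nM (2x) first reagent, then RGS4 at 900nM (2x) plus Transcreener GDP mix added; fluorescence polarization (620/688 nm) read before and after 90 min at 30 °C.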
# MCF10A rerep – A quantitative high throughput screen for small molecules that induce DNA re-replication in MCF 10a normal breast cells; MCF 10A DNA re-replication, Hoechst nuclear intensity, 48 h; Potency, µM (top dose mostly 46.1 µM), for inactives: at the top dose activity, positive = re-replication, most hits filed as activators; AID 624296, 2012; 2.9% of 350,000 active; further: % of control where 0% means no effect; nearly all actives have a fitted effect of over 50% in size
# SW480 rerep – A quantitative high throughput screen for small molecules that induce DNA re-replication in SW480 colon adenocarcinoma cells; 1.8% of 340,000 active; SW480 DNA re-replication, Hoechst DNA content imaging, 48 h; Potency, µM (doses to about 46.1 µM), inactives show at the highest dose re-replication activation, hits mostly activators; further: % of control where 0% means no effect; nearly all actives have a fitted effect of over 55% in size
#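 First, 250 cells per well were seeded. Next, compound or vehicle (23 nL) was pinned in, plates sat 48 hr at 37 C. Finally Hoechst was added for 40 min before fluorescence scanning.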
# TSG101-PTAP inh – qHTS Assay for Iinhibitors of HIV-1 Budding by Blocking the Interaction of PTAP/TSG101 | Tumor susceptibility gene 101 protein (Homo sapiens), Q99816 | Potency, µM (top dose mostly 115 µM), without a hit: at the highest dose activity change, negative = inhibition, actives largely listed as inhibitors | 340,000 tested, under 10 active | Fluorescence polarization, FITC-PTAP peptide / Tsg101 binding; active means well fitted inhibition curve with a large enough effect in the main read-out, with a control signal flat, not every such curve was filed as active; inconclusive means small, poorly fitted or top-dose-only effect, or effect the other way, or a change in a side signal; inactive means no such curve, though single readings can be large or run the other way; further: % of control where 0% means no effect
# Target sequence (Q99816 whole entry, looked up): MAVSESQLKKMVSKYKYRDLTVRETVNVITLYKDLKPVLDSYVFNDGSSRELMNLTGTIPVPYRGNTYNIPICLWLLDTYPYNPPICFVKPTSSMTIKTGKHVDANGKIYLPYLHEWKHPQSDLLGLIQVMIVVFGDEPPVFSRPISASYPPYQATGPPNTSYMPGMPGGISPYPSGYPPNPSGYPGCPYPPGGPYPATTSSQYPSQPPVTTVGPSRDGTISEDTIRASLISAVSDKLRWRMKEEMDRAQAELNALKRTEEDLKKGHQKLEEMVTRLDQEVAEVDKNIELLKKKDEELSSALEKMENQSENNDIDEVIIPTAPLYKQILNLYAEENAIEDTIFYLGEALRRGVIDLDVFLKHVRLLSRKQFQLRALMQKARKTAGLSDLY
#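 Compounds were pin-transferred onto Tsg101 binding domain (10 uM final) in HEPES pH 7.5 buffer, then FITC-PTAP peptide was added at 50 nM final. After 20 min at RT, polarization reported peptide displacement across a qHTS concentration series.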
# Active calls of the source: *; i = inactive; ? = inconclusive; . = no result given; ! = not confirmed by another sample; [ ] = remark or other dose. This is a sample that favours compounds with a hit; in the whole collection about 6.6% have one here. Unless noted, the call rests on the fitted dose curve; in most records, active means well fitted curve in the direction sought with a large enough effect; inconclusive means small, poorly fitted or top-dose-only effect, or another doubt; inactive means no such curve, though single readings can be large; an effect the other way counts as inactive or inconclusive. Potency means the concentration at half of the fitted maximal effect.
SMILES,KB-3-1 cytotox,KB-V1 MDR tox,RGS4 inhibitor,MCF10A rerep,SW480 rerep,TSG101-PTAP inh
O=C(Nc1ccccn1)c1cccs1,?,i,-92%[11.4 µM],1%,-6%[9.22 µM],0%
O=C1CS/C(=N/N=C/c2c[nH]c3ccccc23)N1,i,i,-9%,18µM*,129%,-3%
CC(=O)C(C(C)=O)C(NC(=O)c1cccnc1)(C(F)(F)F)C(F)(F)F,i,i,-77%[11.4 µM],21µM*,?,1%
Cc1ccc2nc(NCC(N)=O)nc(-c3ccccc3)c2c1,i,i,3%,?,18µM*,0%
COc1ccc(-c2onc(C)c2C)cc1S(=O)(=O)N1CCc2ccccc21,.,.,7%,.,.,.
Cc1ccc(OCC(=O)Nc2ccccc2N2CCOCC2)c(C)c1,i,i,4%,20%,7%,-3%
CCN(CC)C(=O)c1ccc2c3c(cccc13)C(=O)N(CCc1ccc(OC)c(OC)c1)C2=O,?,7.3µM*,7%,?,110%,-2%
COc1ccc(OC)c(C2CC(=O)c3c([nH]c(C(=O)OCc4ccc(C)cc4)c3C)C2)c1 (stereo not given),.,.,-20%,.,.,.
CCOC(=O)NC(=O)/C(C#N)=N/Nc1c(F)cccc1F,i,?,-15%,1%,-1%,-10%
C=C(C)COc1ccc(-c2[nH]ncc2-c2ccc(OC)c(OC)c2)c(O)c1,1.6µM*,1.3µM*,-4%,5.2µM*,2.9µM*,-5%
CN(C)S(=O)(=O)N1CCCC(C(=O)c2ccc(C(F)(F)F)cc2)C1 (stereo not given),i,23µM*,-13%,10%,0%,0%
COc1cccc(C(=O)N/N=C/c2ccc(OC)c(COc3ccccc3C(N)=O)c2)c1,i,i,9%,?,16µM*,-2%
CCN(CC)CCNC(=O)CCc1c(C)nc2c(c(C)nn2-c2ccc(C)c(C)c2)c1C,?,i,2%,20%,15µM*,-2%
CCOc1ccc(CNC(=O)Cn2nc(C)n3cccc3c2=O)cc1,i,i,-8%,.,.,.
COc1ccc2oc(C)c(C(=O)c3ccccc3)c2c1,i,i,17%,-27%,-45%,-2%
CCOC(=O)c1cc(S(=O)(=O)Nc2ccccc2)[nH]n1,i,i,-5%,.,.,.
O=C(NCCc1ccccc1)C1CCN(S(=O)(=O)N2CCC3(CC2)OCCO3)CC1,i,i,2%,2%,?,-7%
COc1ccc(/C=N/NC(=O)C[n+]2ccccc2)c(OC)c1OC,i,i,-3%,2%,0%,0%
COc1ccc2c(c1)cc1c(=O)n(CC(=O)NC3CCCCC3)nc(C)n12,i,i,15%,.,.,.
O=C(NCC(c1ccc2c(c1)OCO2)N1CCOCC1)C(=O)Nc1ccc(Cl)cc1 (stereo not given),i,i,-20%,.,.,.
O=S(=O)(NC(=NCc1ccccc1)c1ccc(F)cc1)c1ccc(Cl)cc1,i,?,5%,0.73µM*,-59%,-4%
COc1ccc(/C=C/c2ccc3ccccc3[n+]2C)c(OC)c1OC,?,i,.,.,.,.
CCc1ccc(-c2cc(C(F)(F)F)n3nc(C(=O)Nc4c(C)nn(Cc5ccc(F)cc5)c4C)cc3n2)s1,?,?,-4%,?,8.2µM*,-5%
COc1cc(-c2cnc3c(NC=O)cc(-c4ccc(S(C)(=O)=O)cc4)cn23)cc(OC)c1OC,?,i,.,.,.,.
Cc1ccc(CNCc2cc3c(C(C)(C)C)nn(-c4ccccc4)c3[nH]c2=O)cc1,i,23µM*,-12%,?,?,-4%
SMILES,KB-3-1 cytotox,KB-V1 MDR tox,RGS4 inhibitor,MCF10A rerep,SW480 rerep,TSG101-PTAP inh
COc1ccc(-c2nnc(NC(=O)Nc3ccc4ccccc4c3)s2)cc1OC,i,i,.,.,.,.
CC(C)(C)OC(=O)N1CCC(C(=O)N[C@@H](Cc2ccccc2)C(=O)O)(c2ccccc2)CC1,i,i,11%,?,0.46µM*!,-2%
COC(=O)Nc1nc2ccc(-c3n[nH]c(=O)c4ccccc34)cc2[nH]1,15µM*,i,-7%,9%,-259%,-2%
CN(Cc1c(F)cccc1Cl)c1ccc(S(=O)(=O)N2CCOCC2)cn1,?,18µM*,9%,17%,-6%,6%
COc1ccc(-c2noc(-c3nnn(-c4cc(C)ccc4C)c3N)n2)cc1,.,.,-15%,.,.,.
Nc1ccc2cc3[nH]c4cc(N)ccc4c3nc2c1,?,i,-39%,18µM*,3.3µM*,?
COc1ccc(-c2ccc(N(C)C)cc2)cc1C1C2C=CCCC2(C)C(=O)N1Cc1ccccc1 (stereo not given),.,.,-4%,.,.,.
CC(O)c1nc2ccccc2n1C/C=C/c1ccccc1 (stereo not given),i,15µM*,-31%,-6%,0%,-2%
CN(C)c1oc(/C=C/c2cccs2)nc1S(=O)(=O)c1ccccc1,i,i,-34%,18µM*,23µM*,5%
Oc1ccc(NCc2ccccc2OCc2ccccc2)cc1,i,i,?,23µM*,15µM*,-4%
c1ccc(CCNc2nc(-c3ccccn3)nc3ccccc23)cc1,12µM*,i,20%,11%,?,5%
Cn1c(/C=N/Nc2nc3ccccc3[nH]2)nc2ccccc21,?,i,-8%,8%,?,-4%
CCc1ccc2occ(CC(=O)NCc3ccccc3)c2c1,i,i,-15%,.,.,.
CN(C(=O)c1cccc(NC(=O)Cc2ccc(NC(=O)C3CCCN(C(=O)CCc4ccccc4)C3)cc2)c1)C1CCCC1 (stereo not given),6.5µM*,i,1%,?,3%,1%
CCOC(=O)c1sc2ccccc2c1S(=O)(=O)N1CCN(c2cc(C)ccc2C)CC1,i,i,-9%,.,.,.
CN(C)/C=N/c1nc2nccc(-c3ccc(F)cc3)n2n1,i,i,3%,-36%,-5%,0%
COc1ccc(NC(=O)c2oc3ccccc3c2NC(=O)C23CC4CC(CC(C4)C2)C3)cc1,i,i,4%,.,.,.
Cc1nn(Cc2ccc(C(=O)Nc3ccccc3C(F)(F)F)o2)c(C)c1Br,?,i,14%,?,-10%,-1%
COC(=O)C1=C[C@@H](C(=O)OC)C2C3=C(C(=O)[C@]2(C)NC(=O)c2ccccc2)[C@H](C)n2c(=O)n(C)c(=O)n2[C@@H]3C1 (stereo not given in full),.,.,6%,.,.,.
Cc1ccc(OCC(=O)Nc2oc(-c3ccccc3)c(-c3ccccc3)c2C#N)cc1,i,i,-15%,16µM*,-1%,-8%
CCCCC(=O)N1CCc2cc(OC)c(OC)cc2C1COc1ccc(C(=O)OCC)cc1 (stereo not given),i,?,-3%,.,.,.
